The full data set covers some 7,900 targets. This sample favours those with a hit. About 0.6% of all pairs of compound and target were hits.
Key:
Test in all cases: log2 fold change, soluble protein after heating vs DMSO (PISA); higher = thermal stabilisation; K562 cells, 10 uM, 30 min; active = over 0.2 and 3.5 SD of the protein, either way, in both replicates (recomputed)
erlotinib = compound: C#Cc1cccc(Nc2ncnc3cc(OCCOC)c(OCCOC)cc23)c1 [erlotinib]
Outline: (§1)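 Values are thermal stability changes relative to control samples and are taken from duplicates. They are stated as log2 fold changes. Before quantification by TMTpro 16plex LC-MS/MS with equalised channel sums, K562 cells at 2×10^6 cells/mL were treated with 10 μM compound for 30 min, heated in aliquots for 3 min across 48°C-58°C, pooled, extracted in PBS with 0.5% NP-40 at 4°C, and centrifuged at 21,000xg for 90 min to give the soluble supernatant.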

[1] = compound: C/C(=N\NC(=O)C1=CC(=CC=C1)S(=O)(=O)N2CCOCC2)/C3=C(C=CC(=C3)Cl)O
Outline: as §1

[2] = compound: C1=CC(=C(C=C1Cl)C2=NC3=NC=CN=C3C(=N2)NC4=CC=NC=C4)F
Outline: as §1

[3] = compound: C1=CC(=CC=C1C2=NC3=C(N2)C=C(C=C3)C(=O)N)OC4=CC=C(C=C4)Cl
Outline: as §1

[4] = compound: C1=CC2=C(C=CC(=C2)/C=C\3/C(=O)NC(=NCC4=CC=CS4)S3)N=C1
Outline: as §1

[5] = compound: C1=CC2=NC=CN=C2C=C1/C=C/3\C(=O)NC(=O)S3
Outline: as §1

[6] = compound: C1=CC=C(C=C1)C2=NC(=C(N2)C3=CC=NC=C3)C4=CC(=C(C=C4)Cl)O
Outline: as §1

[7] = compound: C1=CC=C2C(=C1)C3=NNC4=CC=CC(=C43)C2=O
Outline: as §1

[8] = compound: C1CCN(C1)C(=O)NC2=CC=CC(=C2)NC3=NC=C(C(=N3)NCCC4=CN=CN4)Br
Outline: as §1

[9] = compound: C1CN(CCC1(CC2=CC=C(C=C2)Cl)N)C3=NC=NC4=C3C=CN4
Outline: as §1

IRAK-1-4 Inhibitor I = compound: C1COCCN1CCN2C3=CC=CC=C3N=C2NC(=O)C4=CC(=CC=C4)[N+](=O)[O-] [IRAK-1-4 Inhibitor I]
Outline: as §1

ibrutinib = compound: C=CC(=O)N1CCC[C@@H](n2nc(-c3ccc(Oc4ccccc4)cc3)c3c(N)ncnc32)C1 [ibrutinib]
Outline: as §1

[10] = compound: CC(=O)c1cnc2ccc(-c3cc(Cl)c(O)c(Cl)c3)nc2c1N[C@H]1CC[C@H](CN(C)C)CC1
Outline: as §1

ralimetinib = compound: CC(C)(C)Cn1c(N)nc2ccc(-c3[nH]c(C(C)(C)C)nc3-c3ccc(F)cc3)nc21 [ralimetinib]
Outline: as §1

[11] = compound: CC(C)(O)CC(=O)NCCn1ccc2ncnc(Nc3ccc(Oc4cccc(C(F)(F)F)c4)c(Cl)c3)c21
Outline: as §1

[12] = compound: CC(C)C1=C2N=C(C=C(N2N=C1)NCC3=CC=CC=C3)NCCCCCCN
Outline: as §1

[13] = compound: CC(C)C[C@@H](C=O)NC(=O)[C@H](CC(C)C)NC(=O)[C@H](CC(C)C)NC(=O)OCc1ccccc1
Outline: as §1

pinometostat = compound: CC(C)N(C[C@H]1O[C@@H](n2cnc3c(N)ncnc32)[C@H](O)[C@@H]1O)[C@H]1C[C@@H](CCc2nc3cc(C(C)(C)C)ccc3[nH]2)C1 [pinometostat]
Outline: as §1

[14] = compound: CC1=C(C(CC(=O)N1)C2=CC=C(C=C2)C(F)(F)F)C(=O)NC3=C(C=C4C(=C3)C=NN4)F
Outline: as §1

[15] = compound: CC1=C(C2=C(C=C1)C(=O)C3=CC=CC=C3N2CCCN)C
Outline: as §1

Measured: log2 fold change

RPTOR (UniProt Q8N122)
Sequence of UniProt Q8N122 (Q8N122 whole entry, looked up): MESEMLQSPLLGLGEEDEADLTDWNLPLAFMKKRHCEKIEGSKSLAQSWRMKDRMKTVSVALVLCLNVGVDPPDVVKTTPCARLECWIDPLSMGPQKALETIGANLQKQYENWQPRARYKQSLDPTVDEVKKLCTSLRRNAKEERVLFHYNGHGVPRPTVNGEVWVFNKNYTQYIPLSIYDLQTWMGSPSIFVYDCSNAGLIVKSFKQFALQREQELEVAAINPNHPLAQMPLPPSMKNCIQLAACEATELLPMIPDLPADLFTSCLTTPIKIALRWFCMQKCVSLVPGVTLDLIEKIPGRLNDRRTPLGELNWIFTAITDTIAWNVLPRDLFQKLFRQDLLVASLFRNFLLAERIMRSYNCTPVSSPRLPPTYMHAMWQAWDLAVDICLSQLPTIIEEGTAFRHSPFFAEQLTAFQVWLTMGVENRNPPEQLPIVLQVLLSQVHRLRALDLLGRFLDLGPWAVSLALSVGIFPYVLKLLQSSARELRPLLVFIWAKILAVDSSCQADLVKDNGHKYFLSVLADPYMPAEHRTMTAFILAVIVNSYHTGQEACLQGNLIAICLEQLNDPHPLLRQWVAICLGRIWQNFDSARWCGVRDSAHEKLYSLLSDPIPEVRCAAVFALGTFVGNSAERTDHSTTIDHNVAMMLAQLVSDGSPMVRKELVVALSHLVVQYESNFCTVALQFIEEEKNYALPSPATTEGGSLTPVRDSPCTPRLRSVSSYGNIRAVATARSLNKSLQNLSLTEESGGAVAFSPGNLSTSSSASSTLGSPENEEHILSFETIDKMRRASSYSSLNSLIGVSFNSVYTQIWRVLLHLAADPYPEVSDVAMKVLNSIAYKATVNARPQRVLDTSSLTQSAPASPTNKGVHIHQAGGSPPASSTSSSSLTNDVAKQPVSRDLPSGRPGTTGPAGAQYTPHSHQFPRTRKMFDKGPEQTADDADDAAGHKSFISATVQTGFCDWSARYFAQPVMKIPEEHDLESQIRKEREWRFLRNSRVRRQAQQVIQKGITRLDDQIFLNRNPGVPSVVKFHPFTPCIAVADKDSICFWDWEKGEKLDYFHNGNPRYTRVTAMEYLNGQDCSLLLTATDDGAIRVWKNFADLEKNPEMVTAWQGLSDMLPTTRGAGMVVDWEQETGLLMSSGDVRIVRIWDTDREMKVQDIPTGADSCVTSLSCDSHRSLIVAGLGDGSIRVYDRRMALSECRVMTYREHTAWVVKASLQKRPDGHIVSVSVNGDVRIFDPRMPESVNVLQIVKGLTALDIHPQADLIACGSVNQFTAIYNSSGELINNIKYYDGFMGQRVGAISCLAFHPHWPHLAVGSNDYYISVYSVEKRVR
inactive: erlotinib -0.034 | [1] 0.075 | [2] 0.036 | [3] -0.037 | [4] 0.039 | [5] 0.003 | [6] -0.038 | [7] -0.031 | [8] -0.042 | [9] -0.027 | IRAK-1-4 Inhibitor I 0 | ibrutinib 0.051 | [10] -0.145 | ralimetinib -0.022 | [11] -0.129 | [12] -0.187 | [13] -0.011 | pinometostat -0.012 | [14] -0.03 | [15] 0.009

RSRC2 (UniProt Q7L4I2)
Sequence of UniProt Q7L4I2 (Q7L4I2 whole entry, looked up): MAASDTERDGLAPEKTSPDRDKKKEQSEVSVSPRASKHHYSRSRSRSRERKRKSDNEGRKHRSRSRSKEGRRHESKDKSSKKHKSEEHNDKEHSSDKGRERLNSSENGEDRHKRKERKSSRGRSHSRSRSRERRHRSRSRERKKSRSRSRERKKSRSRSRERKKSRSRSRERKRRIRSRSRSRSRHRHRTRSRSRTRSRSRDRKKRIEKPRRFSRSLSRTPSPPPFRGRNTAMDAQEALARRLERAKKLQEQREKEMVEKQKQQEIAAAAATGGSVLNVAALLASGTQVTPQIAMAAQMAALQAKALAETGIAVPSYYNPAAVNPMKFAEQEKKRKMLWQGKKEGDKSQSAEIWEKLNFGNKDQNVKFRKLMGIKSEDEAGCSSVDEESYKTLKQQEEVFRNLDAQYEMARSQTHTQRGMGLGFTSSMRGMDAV
inactive: erlotinib 0.023 | [1] -0.01 | [2] -0.009 | [3] -0.012 | [4] -0.05 | [5] 0.018 | [6] 0.019 | [7] -0.032 | [8] 0 | [9] 0.012 | IRAK-1-4 Inhibitor I 0.03 | ibrutinib -0.035 | ralimetinib 0.012 | [11] -0.033 | [12] -0.013 | [13] -0.026 | pinometostat -0.019 | [14] 0.028 | [15] 0.016
active: [10] -0.284

RAB3IL1 (UniProt E9PK89)
inactive: erlotinib -0.238 | [1] -0.055 | [2] 0.116 | [3] -0.001 | [4] 0.058 | [5] 0.104 | [6] -0.028 | [7] 0.197 | [8] -0.162 | [9] 0.004 | IRAK-1-4 Inhibitor I -0.012 | ibrutinib -0.021 | [10] -0.006 | ralimetinib -0.018 | [11] -0.127 | [12] -0.032 | [13] 0.006 | pinometostat 0.017 | [14] 0.08 | [15] -0.005

RNF14 (UniProt Q9UBS8)
Sequence of UniProt Q9UBS8 (Q9UBS8 whole entry, looked up): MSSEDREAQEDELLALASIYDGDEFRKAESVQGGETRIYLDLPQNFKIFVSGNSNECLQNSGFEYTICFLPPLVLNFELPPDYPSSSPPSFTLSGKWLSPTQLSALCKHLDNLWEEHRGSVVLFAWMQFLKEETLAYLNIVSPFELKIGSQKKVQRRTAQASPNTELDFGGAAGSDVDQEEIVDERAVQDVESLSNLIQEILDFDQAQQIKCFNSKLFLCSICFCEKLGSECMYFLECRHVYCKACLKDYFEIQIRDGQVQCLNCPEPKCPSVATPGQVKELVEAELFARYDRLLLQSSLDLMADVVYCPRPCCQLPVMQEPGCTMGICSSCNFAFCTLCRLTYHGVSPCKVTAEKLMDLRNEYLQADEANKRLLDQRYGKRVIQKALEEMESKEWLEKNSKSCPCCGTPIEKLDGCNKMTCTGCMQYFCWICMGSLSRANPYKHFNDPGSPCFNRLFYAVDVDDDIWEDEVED
inactive: erlotinib -0.006 | [1] 0.038 | [2] 0.048 | [3] 0.043 | [4] 0.015 | [5] -0.019 | [6] 0.014 | [7] -0.029 | [8] 0.002 | [9] 0.071 | IRAK-1-4 Inhibitor I 0.019 | ibrutinib 0.006 | [10] 0.011 | ralimetinib -0.008 | [11] -0.035 | [12] -0.039 | [13] 0.014 | pinometostat -0.075 | [14] 0.006 | [15] -0.05

RPS5 (UniProt P46782)
active: [15] -0.551
inactive: erlotinib -0.149 | [1] -0.087 | [2] -0.193 | [3] 0.038 | [4] -0.047 | [5] -0.045 | [6] -0.003 | [7] 0.008 | [8] 0.022 | [9] -0.125 | IRAK-1-4 Inhibitor I -0.137 | ibrutinib 0.045 | [10] 0.083 | ralimetinib 0.103 | [11] 0 | [12] -0.015 | [13] -0.019 | pinometostat 0.091 | [14] 0.034

RALY (UniProt Q9UKM9)
Sequence of UniProt Q9UKM9 (Q9UKM9 whole entry, looked up): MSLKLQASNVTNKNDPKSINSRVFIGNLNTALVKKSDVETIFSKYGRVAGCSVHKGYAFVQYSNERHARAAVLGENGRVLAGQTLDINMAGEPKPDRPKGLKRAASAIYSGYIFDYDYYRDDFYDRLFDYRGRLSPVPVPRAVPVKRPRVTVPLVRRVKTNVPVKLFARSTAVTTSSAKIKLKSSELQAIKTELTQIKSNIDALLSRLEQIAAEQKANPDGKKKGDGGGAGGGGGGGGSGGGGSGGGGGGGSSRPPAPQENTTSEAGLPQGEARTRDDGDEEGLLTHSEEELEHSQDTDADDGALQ
inactive: erlotinib 0.018 | [1] -0.072 | [2] -0.541 | [3] 0.189 | [4] -0.144 | [5] 0.154 | [6] -0.11 | [7] 0.038 | [8] 0.008 | [9] -0.22 | IRAK-1-4 Inhibitor I -0.315 | ibrutinib 0.001 | [10] -0.21 | ralimetinib -0.029 | [11] 0.055 | [12] -0.101 | [13] 0.083 | pinometostat 0.129 | [14] 0.068 | [15] -0.311

RPS2 (UniProt P15880)
active: [15] -0.682
inactive: erlotinib -0.199 | [1] -0.138 | [2] -0.323 | [3] 0.047 | [4] -0.1 | [5] -0.039 | [6] -0.064 | [7] -0.041 | [8] 0.086 | [9] -0.162 | IRAK-1-4 Inhibitor I -0.101 | ibrutinib 0.042 | [10] 0.085 | ralimetinib 0.055 | [11] 0.019 | [12] -0.004 | [13] 0.061 | pinometostat 0.222 | [14] 0.032

RNF167 (UniProt Q9H6Y7)
inactive: erlotinib -0.133 | [1] -0.073 | [2] -0.069 | [3] 0.052 | [4] 0.025 | [5] 0.025 | [6] -0.004 | [7] -0.07 | [8] -0.018 | [9] -0.009 | IRAK-1-4 Inhibitor I -0.001 | ibrutinib 0.015 | [10] 0.039 | ralimetinib -0.018 | [11] -0.025 | [12] -0.047 | [13] -0.009 | pinometostat 0.015 | [14] 0.064 | [15] 0

RANBP2 (UniProt P49792)
inactive: erlotinib -0.107 | [1] 0.007 | [2] 0.062 | [3] 0.081 | [4] 0.082 | [5] 0.003 | [6] -0.007 | [7] -0.028 | [8] 0.005 | [9] 0 | IRAK-1-4 Inhibitor I 0.024 | ibrutinib 0.035 | [10] 0.081 | ralimetinib 0.022 | [11] -0.043 | [12] -0.136 | [13] 0.024 | pinometostat -0.017 | [14] 0.169 | [15] 0.076

RPS19 (UniProt P39019)
inactive: erlotinib -0.141 | [1] -0.102 | [2] -0.274 | [3] 0.057 | [4] -0.082 | [5] -0.044 | [6] -0.026 | [7] -0.015 | [8] 0.094 | [9] -0.145 | IRAK-1-4 Inhibitor I -0.085 | ibrutinib 0.052 | [10] 0.05 | ralimetinib 0.064 | [11] 0.03 | [12] -0.025 | [13] 0.039 | pinometostat 0.084 | [14] 0.026
active: [15] -0.523

RIPK1 (UniProt Q13546)
Sequence of UniProt Q13546 (Q13546 whole entry, looked up): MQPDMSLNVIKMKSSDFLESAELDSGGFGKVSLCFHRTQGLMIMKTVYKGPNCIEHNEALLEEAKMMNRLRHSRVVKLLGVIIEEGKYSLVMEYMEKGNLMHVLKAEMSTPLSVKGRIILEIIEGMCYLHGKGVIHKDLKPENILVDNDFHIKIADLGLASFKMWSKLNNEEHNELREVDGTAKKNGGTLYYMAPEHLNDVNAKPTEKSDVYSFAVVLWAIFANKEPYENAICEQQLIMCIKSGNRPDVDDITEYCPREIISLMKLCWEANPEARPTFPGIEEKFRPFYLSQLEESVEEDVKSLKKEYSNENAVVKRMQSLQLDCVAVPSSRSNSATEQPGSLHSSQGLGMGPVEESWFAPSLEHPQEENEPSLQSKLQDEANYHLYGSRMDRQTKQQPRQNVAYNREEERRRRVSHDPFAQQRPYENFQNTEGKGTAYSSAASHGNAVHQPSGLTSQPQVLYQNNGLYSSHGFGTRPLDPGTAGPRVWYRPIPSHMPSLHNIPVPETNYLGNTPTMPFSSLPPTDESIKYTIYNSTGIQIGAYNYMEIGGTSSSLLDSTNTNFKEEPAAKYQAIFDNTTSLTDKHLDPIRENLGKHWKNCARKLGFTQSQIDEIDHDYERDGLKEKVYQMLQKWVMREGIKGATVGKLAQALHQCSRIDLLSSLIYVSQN
inactive: erlotinib 0.013 | [1] -0.008 | [2] -0.028 | [3] 0 | [4] 0.068 | [5] -0.016 | [6] 0.004 | [7] 0.219 | [8] 0.002 | [9] -0.015 | IRAK-1-4 Inhibitor I -0.104 | ibrutinib -0.081 | [10] -0.201 | ralimetinib 0.195 | [11] -0.023 | [12] -0.23 | [13] 0.14 | pinometostat 0.123 | [14] -0.014 | [15] 0.056

SLC1A5 (UniProt Q15758)
inactive: erlotinib -0.001 | [1] 0.003 | [2] 0.043 | [3] 0.002 | [4] -0.051 | [5] 0.006 | [6] 0.075 | [7] -0.046 | [8] -0.052 | [9] 0.089 | IRAK-1-4 Inhibitor I 0.035 | ibrutinib 0.028 | [10] 0.013 | ralimetinib 0.046 | [11] -0.002 | [12] 0.23 | [13] -0.052 | pinometostat -0.034 | [14] -0.012 | [15] -0.014

RB1CC1 (UniProt Q8TDY2)
Sequence of UniProt Q8TDY2 (Q8TDY2 whole entry, looked up): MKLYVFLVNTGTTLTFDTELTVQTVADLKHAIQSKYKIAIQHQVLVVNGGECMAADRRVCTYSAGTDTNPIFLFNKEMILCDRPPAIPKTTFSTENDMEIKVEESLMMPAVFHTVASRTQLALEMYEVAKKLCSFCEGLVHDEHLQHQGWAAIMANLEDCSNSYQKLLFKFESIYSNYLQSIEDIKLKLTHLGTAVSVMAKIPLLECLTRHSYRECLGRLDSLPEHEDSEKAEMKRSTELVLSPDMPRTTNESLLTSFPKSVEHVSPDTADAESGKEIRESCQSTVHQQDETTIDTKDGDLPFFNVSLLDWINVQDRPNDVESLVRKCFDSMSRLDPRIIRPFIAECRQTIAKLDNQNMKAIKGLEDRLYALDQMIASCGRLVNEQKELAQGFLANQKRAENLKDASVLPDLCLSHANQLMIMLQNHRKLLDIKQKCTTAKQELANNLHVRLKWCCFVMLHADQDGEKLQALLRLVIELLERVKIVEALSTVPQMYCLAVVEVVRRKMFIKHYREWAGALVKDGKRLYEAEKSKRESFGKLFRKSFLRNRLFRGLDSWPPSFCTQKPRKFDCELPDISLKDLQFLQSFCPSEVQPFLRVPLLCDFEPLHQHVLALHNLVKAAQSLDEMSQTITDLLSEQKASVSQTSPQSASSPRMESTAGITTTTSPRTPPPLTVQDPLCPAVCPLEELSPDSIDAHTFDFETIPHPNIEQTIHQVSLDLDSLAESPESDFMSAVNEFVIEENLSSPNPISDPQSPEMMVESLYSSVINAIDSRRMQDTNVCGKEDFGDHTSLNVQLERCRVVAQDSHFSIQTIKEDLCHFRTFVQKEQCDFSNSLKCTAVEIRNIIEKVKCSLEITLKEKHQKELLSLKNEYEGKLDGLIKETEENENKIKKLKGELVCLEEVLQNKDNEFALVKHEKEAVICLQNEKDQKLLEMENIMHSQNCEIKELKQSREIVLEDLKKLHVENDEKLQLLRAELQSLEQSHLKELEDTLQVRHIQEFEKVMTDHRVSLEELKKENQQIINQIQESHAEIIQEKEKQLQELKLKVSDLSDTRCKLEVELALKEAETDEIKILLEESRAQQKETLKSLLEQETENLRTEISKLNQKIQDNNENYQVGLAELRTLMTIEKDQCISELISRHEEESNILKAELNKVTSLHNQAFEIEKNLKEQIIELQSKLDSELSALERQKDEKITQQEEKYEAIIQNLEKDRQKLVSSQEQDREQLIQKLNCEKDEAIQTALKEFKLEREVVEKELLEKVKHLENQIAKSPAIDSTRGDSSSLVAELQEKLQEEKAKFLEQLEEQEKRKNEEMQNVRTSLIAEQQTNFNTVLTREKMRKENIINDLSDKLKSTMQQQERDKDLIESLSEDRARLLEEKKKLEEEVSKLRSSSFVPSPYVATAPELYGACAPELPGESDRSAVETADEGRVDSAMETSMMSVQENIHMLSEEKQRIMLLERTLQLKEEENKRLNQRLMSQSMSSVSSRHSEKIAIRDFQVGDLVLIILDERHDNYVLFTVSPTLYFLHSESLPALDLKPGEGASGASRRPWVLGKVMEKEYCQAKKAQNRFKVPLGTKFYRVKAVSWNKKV
inactive: erlotinib 0.119 | [1] -0.066 | [2] 0.102 | [3] 0.046 | [4] 0.211 | [5] -0.07 | [6] 0.015 | [7] 0.03 | [8] -0.024 | [9] 0.022 | IRAK-1-4 Inhibitor I 0.092 | ibrutinib 0.094 | [10] 0.045 | ralimetinib 0.089 | [11] -0.11 | [12] 0.045 | [13] 0.03 | pinometostat -0.023 | [14] -0.015 | [15] 0.041

SCCPDH (UniProt Q8NBX0)
inactive: erlotinib -0.047 | [1] -0.021 | [2] 0.079 | [3] -0.065 | [4] 0.019 | [5] 0.051 | [6] 0.037 | [7] 0.03 | [8] 0.011 | [9] 0.064 | IRAK-1-4 Inhibitor I -0.005 | ibrutinib 0.061 | [10] 0.031 | ralimetinib 0.059 | [11] 0.156 | [12] 0.038 | [13] -0.032 | pinometostat -0.073 | [14] -0.031 | [15] 0.023

RTF2 (UniProt Q9BY42)
inactive: erlotinib 0.026 | [1] 0.063 | [2] 0.035 | [3] -0.049 | [4] -0.049 | [5] -0.023 | [6] -0.035 | [7] -0.02 | [8] -0.074 | [9] 0.045 | IRAK-1-4 Inhibitor I 0 | ibrutinib -0.096 | [10] -0.017 | ralimetinib -0.022 | [11] 0.032 | [12] 0.164 | [13] 0.098 | pinometostat -0.059 | [14] -0.025 | [15] -0.054

SDHAF4 (UniProt Q5VUM1)
Sequence of UniProt Q5VUM1 (Q5VUM1 whole entry, looked up): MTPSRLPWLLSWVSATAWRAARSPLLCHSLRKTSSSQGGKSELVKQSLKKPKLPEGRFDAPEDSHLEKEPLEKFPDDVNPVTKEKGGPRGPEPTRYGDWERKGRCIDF
inactive: erlotinib 0 | [1] 0.104 | [2] 0.026 | [3] 0.031 | [4] 0.118 | [5] 0.033 | [7] -0.117 | [8] 0.054 | [9] 0.094 | IRAK-1-4 Inhibitor I -0.071 | ibrutinib 0.01 | [10] -0.055 | [11] 0.081 | [12] 0.149 | pinometostat -0.082 | [14] -0.101 | [15] 0.021

Reference: the supplement of paper PMC10849652
